Compound activity from PubChem BioAssay.
Tau fluor cs: Counterscreen qHTS for Inhibitors of Tau Fibril Formation, Fluorescence Polarization; tau K18 P301L Alexa594 fluorescence, heparin fibrillization; Potency, µM (doses to about 57.7 µM), without a hit: at the top dose activity change, negative = decrease; 280,000 compounds, 0.93% hits; AID 1463, 2008; further: nearly all actives have a fitted effect of over 55% in size
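Human tau K18 P301L (15 uM unlabeled, 0.24 uM Alexa 594-labeled) in 100 mM sodium acetate pH 7 with 20 uM heparin, 6 hr at 37 C. ThT 30 uM added, 1 hr ambient; Alexa 594 FP and total fluorescence read at 555/632 nm.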
Tau ThT inhib: qHTS for Inhibitors of Tau Fibril Formation, Thioflavin T Binding; 270,000 compounds, 2.1% hits; AID 1460, 2008; Potency, µM (series often up to 57.4 µM), for the others: at the top dose activity, negative = inhibition, actives largely listed as inhibitors; recombinant tau K18 P301L, heparin-induced fibrillization, ThT fluorescence; Microtubule-associated protein tau (Homo sapiens), P10636; further: nearly all actives have a fitted effect of over 55% in size
Target sequence (P10636 561-689 P618L limits assumed): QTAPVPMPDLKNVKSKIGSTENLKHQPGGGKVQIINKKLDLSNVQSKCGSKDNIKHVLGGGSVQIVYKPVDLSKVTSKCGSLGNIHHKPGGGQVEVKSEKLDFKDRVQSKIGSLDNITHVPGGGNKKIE
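Fibril formation assay: tau K18 P301L at 15 uM with trace Alexa 594 label, heparin inducer 20 uM, pH 7 sodium acetate buffer, 37 C for 6 hr; endpoint ThT signal.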
Tau FP inhib: qHTS for Inhibitors of Tau Fibril Formation, Fluorescence Polarization | Microtubule-associated protein tau (Homo sapiens), P10636 | K18 P301L tau heparin fibrillization, Alexa594 FP, 6 h | Potency, µM (highest dose often 57.7 µM), for the others: top-dose activity, negative = inhibition, usual class: inhibitors | 280,000 compounds, 0.39% hits | AID 1468, 2008; further: nearly all actives have a fitted effect of over 55% in size
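Recombinant K18 P301L […], labeled with Alexa 594 at 0.24 uM over 15 uM unlabeled; heparin inducer 20 uM final; 37 C, 6 hr; FP endpoint.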
TRb SRC2 PPI: qHTS for Inhibitors of the Interaction of Thyroid Hormone Receptor and Steroid Receptor Coregulator 2 | Thyroid hormone receptor beta (Homo sapiens), P10828 | TRbeta-SRC2 peptide binding, fluorescence polarization; receptor liganded with 1 µM T3 | Potency, µM (highest dose often 106 µM), for inactives: top-dose activity change, negative = inhibition, actives largely listed as inhibitors | 280,000 compounds, 0.065% hits;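 further: plate controls were bound peptide for no effect and peptide without receptor for full effect; nearly all actives have a fitted effect of over 50% in size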
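Assay buffer: 20 mM Tris-HCl, 100 mM NaCl, 10% glycerol, 1 mM EDTA, 0.01% NP-40, 1 mM DTT, 1 uM T3, 5% DMSO; TRb LBD 0.6 uM, Texas Red SRC2 20 nM; FP after 5 hr.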
TR SRC2 fluor cs: Total Fluorescence Counterscreen for Inhibitors of the Interaction of Thyroid Hormone Receptor and Steroid Receptor Coregulator 2 | 280,000 compounds, 0.29% hits | AID 1479, 2009 | Potency, µM (series often up to 106 µM), for the others: at the top dose fluorescence change, negative = quenching | TRb/SRC2 Texas Red total fluorescence interference; active means well fitted curve in either direction with a large enough effect; inconclusive means small, poorly fitted or top-dose-only effect
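Flags fluorescent or light-absorbing compounds by total fluorescence, S + 2P, at 555 nm excitation and 632 nm emission. Mixture: 20 nM Texas Red SRC2 peptide, 0.6 uM human TRb LBD, 1 uM T3, 5% DMSO; compound exposure 5 h at ambient temperature.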
Active calls of the source: *; ? = inconclusive; · = no result shown; [ ] = remark or other dose. Most compounds without a hit are left out; they make up all but 3% or so of the library. Unless noted, the call rests on the fitted dose curve; in most records, active means well fitted curve in the direction sought with a large enough effect; inconclusive means small, poorly fitted or top-dose-only effect, or another doubt; inactive means no such curve, though single readings can be large; an effect the other way counts as inactive or inconclusive. Unless noted, on the % scale 0 is the no-effect control and ±100 the full control effect; potency means the concentration at half of the fitted maximal effect.

SMILES	Tau fluor cs	Tau ThT inhib	Tau FP inhib	TRb SRC2 PPI	TR SRC2 fluor cs
CCN1C(=O)[C@@H]2[C@H]3C(=CC[C@H]2C1=O)C(=O)[C@H]1OC1[C@H]3O (stereo partly specified)	-25.6%[11.6 µM]	3.98µM*	?	1.6%[11.2 µM]	-4.0%[11.2 µM]
COc1ccc(C2C(=O)c3ccccc3C2=O)cc1	-14.2%	?	?	3.2%	-0.3%
CCC(Sc1nc2c(sc3ccccc32)c(=O)n1CCc1ccc(OC)c(OC)c1)C(=O)N(CC)CC (stereo unspecified)	-24.1%	?	1.8%	-4.7%	0.0%
Cc1ccc(Cn2c(/C=C/c3ccco3)nc3ccccc32)cc1	?	25.1µM*	?	-4.6%	0.0%
COc1ccc(CNC(=O)CCc2c(C)nn(-c3ccc(N4CCCCC4)nn3)c2C)cc1	1.7%	-20.1%	0.6%	5.5%	-1.1%
COc1ccc2c(c1)c(/C=N/Nc1nc3ccccc3[nH]1)c(C)n2C	28.2µM*[quencher]	22.4µM*	?	-1.2%	-13.3%
CN(C)c1ccc(C(CNC(=O)c2ccccc2Cl)N2CCCC2)cc1 (stereo unspecified)	-3.8%	-3.3%	1.2%	-0.1%	0.0%
O=C(CCCN1C(=O)/C(=C/c2ccco2)SC1=S)Nc1cccc(C(=O)O)c1	-18.0%	15.8µM*	-13.6%	4.3%	-15.8%
Cc1ncc(/C=C2\C(=O)Nc3ccccc32)[nH]1	-11.9%	15.8µM*	0.9%	2.9%	-6.3%
C=CCNc1nc(-c2ccc([N+](=O)[O-])cc2)cs1	-19.9%	7.08µM*	18.9%	1.6%	-2.2%
COC(=O)c1scc(-c2ccc(C)cc2)c1S(=O)(=O)N1CCN(c2cccc(OC)c2)CC1	-25.6%	-0.6%	-1.9%	-5.7%	0.4%
Cn1cc(C(=O)NCc2ccccc2)c(=O)c2cc(S(=O)(=O)N3CCCCCC3)ccc21	-19.0%	4.0%	-2.3%	-8.7%	?
O=C(CSc1cn(CCNC(=O)c2c(F)cccc2F)c2ccccc12)Nc1ccc(F)cc1	?	-13.3%	-4.6%	13.1%	8.3%
O=C(OC1CCc2ccccc2C1=O)c1ccccc1O (stereo unspecified)	?	25.1µM*	?	2.9%	-0.2%
COc1cccc(Cc2nc3ccccc3nc2SCC(=O)N2CCCc3ccccc32)c1	-5.7%	0.5%	4.4%	1.7%	-1.1%
CCOc1ccc(NC(=O)c2ccc3c(=O)n4nc(Nc5ccccc5C)sc4nc3c2)cc1	-25.0%	?	-3.8%	9.4%	0.3%
COc1ccc2c(c1)CC(C(=O)NCCc1ccc(S(N)(=O)=O)cc1)CO2 (stereo unspecified)	-1.7%	-6.3%	0.1%	2.0%	0.9%
O=[N+]([O-])c1ccc(O)c(-c2nc(-c3ccccc3)c(-c3cccs3)[nH]2)c1	11.2µM*[quencher]	20µM*	-19.9%	-6.2%	0.7%
COc1cccc(CNc2ccc3c(c2)ncn3C)c1OC	-27.9%	?	2.3%	-4.8%	0.0089µM*[quencher]
CC(=O)c1c(C)[nH]c(C(=O)Nc2cccc(S(=O)(=O)N(C)c3ccccc3)c2)c1C	14.1µM*[quencher]	-16.5%	28.2µM*	-3.9%	-4.1%
Cn1nc(C(C)(C)C)cc1NC(=O)Nc1cc(Cl)cc(Cl)c1	7.08µM*[quencher]	-9.2%	25.1µM*	4.5%	-4.8%
Cc1ccccc1N=Nc1ccc(O)c2ncccc12	-17.4%	?	7.9%	-7.5%	0.3%
COc1cccc(NC(=O)Nc2cc(-c3cn4cccnc4n3)ccc2C)c1	-13.0%	-7.7%	?	6.9%	-8.9%
COC(=O)C1=C(C)N(CCc2ccc(OC)c(OC)c2)C(=O)/C1=C\N(C)C	-26.4%	14.1µM*	?	-3.1%	-4.0%
O=C(O)c1ccc(-c2nc(-c3ccccc3)c(-c3cccs3)[nH]2)cc1	-30.4%	·	?	-1.3%	-5.2%
COc1ccc(F)cc1S(=O)(=O)Nc1cccc(-c2ccc(N3CCC(C)CC3)nn2)c1	-18.1%	-2.2%	-6.6%	-19.8%	6.31µM*[quencher]
